Source: PubChem BioAssay AID652136 (The Scripps Research Institute Molecular Screening Center, 2013)
Screen size: about 2,400 compounds; about 1,900 (79%) were called active.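 How the source made its calls: active means inhibition above the mean of all tested compounds plus 3 SD (cut at about 3% in these data); inactive means the rest.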 So high a share suggests a set chosen from earlier hits. The list is a sample of the results.

Experiment: StAR reporter signal changes without DAX1, counter-screen for DAX1 inhibitor project, cell-based, luminescence, AF-2 mutant SF-1, transactivation (AID 652136);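 further: 0% = DAX-1 transfected cells with DMSO and 100% = cells without DAX-1 with DMSO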
Conditions: HEK293 StAR-luciferase, SF-1 AF2 mutant, at 6.8 µM, hits give high values

Compound	inhibition
CCN(CC(=O)Nc1c(F)cccc1F)C(=O)c1cnc(C)cn1	0.25% (inactive)
CC(=O)Nc1cccc(-c2csc(Nc3cccc(C)n3)n2)c1	8.58% (active)
CN(C(=O)c1cc2c(=O)n3ccccc3nc2s1)C1CCCCC1	3.77% (active)
CC1CCN(C(=O)COC(=O)c2cc(=O)[nH]c3ccccc23)CC1	5.98% (active)
CN1OC[C@@H]2CN[C@H](c3ccc(-c4ccccc4)cc3)C[C@@H]21	5.72% (active)
COc1ccc(CCOC2OC(CO)C(OC(=O)/C=C/c3ccc(O)c(OC)c3)C(O[C@H]3O[C@@H](C)[C@H](O)[C@@H](O)[C@H]3O)C2O)cc1O (stereo partly drawn)	1.22% (inactive)
Cc1ccnc(NC(=O)CCNS(=O)(=O)c2ccc(C)c(C)c2)c1	9.35% (active)
COc1cc(/C=N/O)ccc1OCc1ccc([N+](=O)[O-])cc1	6.8% (active)
CC[C@]1(O)CC2CN(CCc3c([nH]c4ccccc34)[C@@](C(=O)OC)(c3cc4c(cc3OC)N(C=O)[C@H]3[C@@](O)(C(=O)OC)[C@H](OC(C)=O)[C@]5(CC)C=CCN6CC[C@]43[C@@H]65)C2)C1 (stereo partly drawn)	-7.3% (inactive)
COc1ccccc1-c1cc(C(=O)N2CCCCC2)no1	7.48% (active)
O=C(N/N=C\C1CC=CCC1)c1ccc(Br)o1 (stereo not drawn)	0.2% (inactive)
O=C(Nc1ccc(Cl)c(Cl)c1)c1ccccc1NC(=O)C1CC=CCC1C(=O)O (stereo not drawn)	4.5% (active)
O=C(Nc1ncccc1O)c1ccc(S(=O)(=O)N2CCCCCC2)cc1	2.43% (inactive)
CCN(c1ccccc1)S(=O)(=O)c1ccc(OCC(=O)N2CCCC2)cc1	1.13% (inactive)
O=C(Nc1ncccc1O)c1ccc(C(=O)c2ccccc2)cc1	35.8% (active)
COc1ccccc1CCC(=O)OCC(=O)N1CCN(S(=O)(=O)c2ccc(C)cc2C)CC1	1.55% (inactive)
CCOC(=O)c1c(S(=O)(=O)Nc2ccc(CN3CCC(C)CC3)cc2)c(C)n(C)c1C	1.43% (inactive)
Brc1ccc2nc(N3CCCC3)sc2c1	4.08% (active)
COc1ccc(CCNC(=O)COC(=O)Cc2ccccc2F)cc1	-0.5% (inactive)
CC(C)c1ccc(Nc2nnc(SCC(=O)c3nnc(-c4ccccc4)o3)s2)cc1	5.91% (active)
C(=N\Nc1ccc2ccccc2n1)/c1ccc2c(c1)OCO2	2.84% (inactive)
O=C(NC(=S)Nc1ccc(Cl)cc1Cl)C1CC1	3.76% (active)
Cc1ccc(S(=O)Cc2ccc(C(=O)N3CCN(C4CCCCC4)CC3)o2)cc1 (stereo not drawn)	2.33% (inactive)
Fc1ccc2cnc(-c3ccccc3)cc2c1	5.1% (active)
Cc1nc(NC(=O)c2ccc3c(c2)OCCO3)ccc1Br	7.07% (active)
O=C(c1cnn(-c2ccc(Cl)cc2)c1)c1ccccc1O	7.41% (active)

Compound	inhibition
COc1ccc(-c2csc(-c3cccs3)n2)cc1OC	5.61% (active)
c1ccc(Cc2c(-c3ccco3)nc3c4ccccc4ccn23)cc1	8.27% (active)
Cc1cc(C(=O)NCCc2ccc(Cl)cc2)c(C)o1	2.83% (inactive)
O=C(NCC1(N2CCCCC2)CCCCC1)c1ccc(NS(=O)(=O)c2ccc(F)cc2)cc1	6.24% (active)
CC(C)(C)c1csc(NC2=NS(=O)(=O)c3ccccc32)n1	7.77% (active)
Cc1ccc(-c2nc3ccc(Br)cn3c2Cc2ccccc2C(F)(F)F)cc1	3.81% (active)
Cc1cc(OCc2cc(C(=O)NCc3cc(C(C)C)no3)no2)cc(C)c1Cl	3.41% (active)
CCOc1cccc(/C=C/c2ccc3ccccc3n2)c1OC(C)=O	2.8% (inactive)
O=c1c2c(nc3cc(-c4cccc(Cl)c4)[nH]n13)CCCC2	5.64% (active)
CN1CCN(C(=O)c2ccc(-c3ccc(Br)cc3)o2)CC1	4.28% (active)
O=C(NCC1CCCO1)c1cc2c(s1)CCCC2 (stereo not drawn)	4.63% (active)
C=CCn1c(SCC(=O)Nc2ccc(NC(C)=O)cc2)nc2sc(C)c(C)c2c1=O	-2.48% (inactive)
Cc1cc(C)c(C)c(S(=O)(=O)N2CCN(C(=O)c3ccc4c(=O)n5c(nc4c3)CCC5)CC2)c1C	-0.34% (inactive)
Cc1sc(NC(=O)c2ccc3ncsc3c2)c(C(N)=O)c1C	5.5% (active)
O=C1C(C=NCC2CCCO2)=C(O)c2ccccc21 (stereo not drawn)	4.34% (active)
Cc1c(C(=O)Nc2ccccn2)oc2ccc(Br)cc12	8.11% (active)
O=C(NC(=S)NC1CCCCC1)c1ccc(Cl)cc1	4.24% (active)
COc1ccc(OCc2cc(C(=O)N3CCCC3)no2)c2ccccc12	6.26% (active)
O=C(Nc1ccn(Cc2ccccc2)n1)c1n[nH]c([N+](=O)[O-])c1Cl	3.58% (active)
Cn1ccnc1SCC(=O)Nc1ccc2c(c1)OCCO2	5.39% (active)
COC(=O)Nc1nc2ccc(C(=O)C3CC3)cc2[nH]1	-5.19% (inactive)
CC(C)c1ccc(C=NNc2ccc([N+](=O)[O-])cn2)cc1	7.98% (active)
Cc1csc(SCC(=O)Nc2sccc2C#N)n1	10.8% (active)
Cc1ccccc1Nc1nc(N)nc(CSc2ccccc2)n1	9.51% (active)
O=C(c1cc(-c2ccccc2O)on1)N1CCCC1	7.17% (active)
COc1ccc2nc(SCc3ccccc3)nc(C)c2c1	8.35% (active)

Compound	inhibition
Cc1ccccc1OCC(=O)Nc1ccc2c(c1)ncn2C	5.06% (active)
O=c1oc(/C=C/c2ccccc2)nc2ccccc12	7.24% (active)
CCOc1ccc(S(=O)(=O)Nc2cccc(C(=O)NCC3(N4CCCCC4)CCCCC3)c2)cc1	5.11% (active)
CN1CCN(c2ccc(NC(=O)c3ccc4c(c3)OCCO4)cc2Cl)CC1	4.72% (active)
O=C(NCCc1ccc(F)cc1)c1ccc2nccnc2c1	8.87% (active)
O=C(Nc1ccc(NC(=O)c2cccs2)cn1)c1ccco1	6.87% (active)
O=C(Nc1ccccc1)Nc1nc2ccccc2s1	10.3% (active)
Cc1ccc(C(=O)NNC(=O)c2ccc3c(c2)OCCO3)cc1	2.35% (inactive)
COc1ccc(-c2csc(Nc3ccccn3)n2)cc1	5.68% (active)
Cc1cc(N)n2nc(-c3ccc(C(C)(C)C)cc3)cc2n1	8.64% (active)
O=C(NCCOc1ccccc1)c1ccccc1F	6.6% (active)
Nc1ccc(C(=O)Nc2ccccc2N)cc1	42.6% (active)
Nc1ccc2nn(-c3ccc(Cl)cc3)nc2c1	10.2% (active)
Cc1ccc(-c2nc3ccccc3[nH]2)cc1N	8.86% (active)
COc1ccc(Nc2ncc(F)c(N3CCOCC3)n2)cc1	7.01% (active)
CCC(=O)Nc1ccc(-c2ccc(N3CCCCC3)nn2)cc1	2.89% (active)
O=C(CSc1cccc[n+]1[O-])c1ccc(-c2ccccc2)cc1	1.01% (inactive)
CC(Oc1ccccc1[N+](=O)[O-])C(=O)N/N=C/c1ccoc1 (stereo not drawn)	-0.59% (inactive)
CSCCC(NC(=O)c1ccco1)C(=O)Nc1cc(C)ccn1 (stereo not drawn)	7.83% (active)
COc1cccc(/C=C/C(=O)Nc2ccc3c(c2)OCCO3)c1	3.61% (active)
CCc1ccc2oc(-c3ccc(N)cc3)nc2c1	4.11% (active)
O=C(O)c1cccc(N=NN2CCCCCC2)c1	8.65% (active)
CCSc1nnc(NC(=O)c2ccc(C)cc2)s1	6.21% (active)
CC1CCN(CCCNC(=O)CN2C(=O)CSc3ccc(S(=O)(=O)N4CCCCC4)cc32)CC1	1.65% (inactive)
CCc1ccc(NC2Nc3cc(C)nn3S2)cc1 (stereo not drawn)	5.97% (active)
Cc1ccc(-n2cc3ccc([N+](=O)[O-])cc3n2)cc1	6.18% (active)

Compound	inhibition
Cc1ccc(N/C=C/C(=O)c2ccccc2)cc1C	4.16% (active)
CC(=O)Nc1cccc(C(=O)OCC(=O)c2ccc3c(c2)OCO3)c1	5.14% (active)
OC(c1ccccc1)c1nc(-c2cnc3ccccc3c2)cs1 (stereo not drawn)	6.87% (active)
O=c1c2c(nc3n1CCCCC3)sc1c(O)cccc12	7.48% (active)
CC1CCCN(c2ccc(C(=O)NCCc3ccccc3)cn2)C1 (stereo not drawn)	3.59% (active)
O=C(O)c1ccc(N/N=C/c2cn(-c3ccccc3)nc2-c2cccs2)cc1	6.77% (active)
C/C(=N\NC(=O)c1ccccc1F)c1ccccn1	-9.06% (inactive)
CNCC(O)c1ccc(O)c(O)c1 (stereo not drawn)	-2.85% (inactive)
COC(=O)c1sc(NC(=O)c2ccc(OC)cc2OC)nc1C	3.15% (active)
CC[C@]1(O)C[C@@H]2CN(CCc3c([nH]c4ccccc34)[C@@](C(=O)OC)(c3cc4c(cc3OC)N(C)[C@H]3[C@@](O)(C(=O)OC)[C@H](OC(C)=O)[C@]5(CC)C=CCN6CC[C@]43[C@@H]65)C2)C1	-6.49% (inactive)
Cc1nc2cc(NC(=O)Nc3cccc(F)c3)ccc2n1C	8.9% (active)
COc1ccc(-c2cn3ccc(C)cc3n2)cc1	3.87% (active)
CCCOc1ccc(C(=O)NCCc2ccccc2)cc1	4.75% (active)
COc1ccc(-c2cn3ccsc3n2)cc1	6.15% (active)
O=C(Nc1ccccc1)c1ccc2c(c1)OCCCO2	7.83% (active)
CC(C)c1ccc(Nc2ncccc2C#N)cc1	5.42% (active)
CCOc1ccc(-c2nnc(-c3ccco3)o2)cc1	3.8% (active)
O=C(NCCc1c[nH]c2ccccc12)c1cc2ccccc2oc1=O	7.29% (active)
CCCc1cc(C(=O)Nc2ccc(C(=O)OC)cc2)cs1	3.67% (active)
COc1ccc(C(=O)NCC[N+](C)(C)C)cc1	1.97% (inactive)
Cc1nn(-c2ccc([N+](=O)[O-])cc2)c(N)c1-c1ccccc1	6.97% (active)
O=C(Nc1ncccc1O)c1ccc(S(=O)(=O)N2CCCC2)cc1	5.53% (active)
CC(C)(O)C#Cc1ccc(CNC[C@H]2O[C@@H](n3cnc4c(=O)[nH]c(N)nc43)[C@H](O)[C@@H]2O)s1	-0.84% (inactive)
c1ccc2[nH]c(-c3nc4ccccc4[nH]3)nc2c1	8.74% (active)
Clc1ccc(Nc2nc(-c3cccs3)cs2)nc1	7.52% (active)
